High-throughput results (PubChem)
The full list was thinned out, with hits kept by preference.
PKM2 inh – qHTS Assay for Inhibitors of Human Muscle isoform 2 Pyruvate Kinase | Potency, µM (highest dose often 57.5 µM), inactives show top-dose activity change, negative = inhibition, actives largely listed as inhibitors | AID 1634, 2009 | purified PKM2, ATP generation, Kinase-Glo luminescence | 0.058% of 260,000 active | Pyruvate kinase PKM (Homo sapiens), P14618; also: potency is read from the fitted curve at half-maximal effect; nearly all actives have a fitted effect of over 60% in size
Target sequence (P14618 whole entry, looked up, canonical isoform): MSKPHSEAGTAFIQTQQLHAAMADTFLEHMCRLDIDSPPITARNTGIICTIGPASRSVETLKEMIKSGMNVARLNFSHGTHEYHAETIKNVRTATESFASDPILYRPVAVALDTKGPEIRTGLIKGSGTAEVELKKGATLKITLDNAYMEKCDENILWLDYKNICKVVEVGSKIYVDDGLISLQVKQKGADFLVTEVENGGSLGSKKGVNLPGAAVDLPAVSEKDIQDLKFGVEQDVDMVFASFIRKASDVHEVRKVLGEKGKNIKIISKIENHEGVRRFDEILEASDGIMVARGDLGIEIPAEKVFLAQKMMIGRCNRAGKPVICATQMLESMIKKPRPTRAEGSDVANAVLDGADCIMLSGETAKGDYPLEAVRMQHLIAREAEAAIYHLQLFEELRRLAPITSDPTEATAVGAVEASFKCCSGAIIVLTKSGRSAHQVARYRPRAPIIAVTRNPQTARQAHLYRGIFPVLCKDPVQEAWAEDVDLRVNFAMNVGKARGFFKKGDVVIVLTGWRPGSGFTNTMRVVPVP
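Enzyme run at intermediate activity with final 0.1 mM ADP, 0.5 mM PEP (50 mM imidazole pH7.2, 50 mM KCl, 7 mM MgCl2), incubated 1 h at r.t. ATP formed read by Kinase-Glo luminescence, normalized to no-enzyme (full inhibition) and uninhibited wells.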
PKM2 inh CRC – Confirmation Concentration-Response Assay for Inhibitors of Human Muscle isoform 2 Pyruvate Kinase | shares compounds with PKM2 inh | purified hPK-M2, Kinase-Glo ATP luminescence, 1 h | Potency, µM (doses to about 57.5 µM), without a hit: top-dose activity change, negative = inhibition, actives largely listed as inhibitors | 50% of 55 active | AID 2263, 2010
FLuc counter – Secondary assay for Inhibitors of Human Pyruvate Kinase M2 isoform: FLuc Counterscreen. shares compounds with PKM2 inh. Kinase-Glo firefly luciferase, luminescence, 8 min. Potency, µM (doses to about 57.5 µM), for the others: top-dose activity, negative = inhibition, hits mostly inhibitors. 30% of 55 active. AID 2265, 2010
PKM2 LDH couple – Secondary assay for Inhibitors of Human Pyruvate Kinase M2 isoform; shares compounds with PKM2 inh; purified hPK-M2, LDH-coupled NADH fluorescence kinetic; Potency, µM (highest dose often 57.5 µM), inactives show at the top dose activity change, negative = inhibition, most hits filed as inhibitors; 55 tested, under 10 active; AID 2267, 2010
* hit, by the source's call; ? = inconclusive; · = no result given. Calls follow the shape of the dose curve; as a rule, active = well fitted curve in the direction sought with a large enough effect; inconclusive = small, poorly fitted or top-dose-only effect, or another doubt; inactive = no such curve, though single readings can be large; an effect the other way counts as inactive or inconclusive.

SMILES	PKM2 inh	others
Nc1ccc2nc(Cc3ccccc3)[nH]c2c1	80%
Cc1noc(/C=C/c2ccco2)c1S(=O)(=O)N1CCC(C(=O)N2CCc3ccccc3C2)CC1	89%
O=C(CSc1ccc(F)cc1)N1CCN(S(=O)(=O)c2ccccc2)CC1	78%
Cc1ccc(S(=O)(=O)N2CCN(S(=O)(=O)c3ccc4c(c3)OCCO4)CC2)cc1	47%
COc1ccc(OC)c(NC(=O)Cn2cc(C(=O)c3ccco3)c3ccccc32)c1	39%
O=S(=O)(c1ccccc1F)N1CCN(C(=S)NCc2ccccc2)CC1	49%
COc1ccc(-n2c(SCC(=O)O)nnc2-c2ccc(NC(=O)c3ccccc3)cc2)cc1	40%
Cc1ccc(C(=O)OCn2ncc(Cl)c(Cl)c2=O)cc1	31%
CCCCN=C1NN=C(c2ccc(C)c(C)c2)CS1	72%
COc1ccc(N2C(=O)CC(Sc3ncn[nH]3)C2=O)c(OC)c1 (configuration not stated)	106%
COC(=O)c1cc(-c2ccc(C)o2)nc2ccccc12	56%
COc1cccc(-c2nnc(SCC(=O)Nc3cc(C)on3)o2)c1	42%
CCc1nc2oc3cc(OC)ccc3c(=O)c2c(=O)n1Cc1ccco1	109%
O=[N+]([O-])c1ccc(NCCNS(=O)(=O)c2ccccc2)c(C(F)(F)F)c1	109%
Cc1cc(C(=O)O)cc(S(=O)(=O)N2CCOCC2)c1C	6%
CC(C)c1ccc(/C=C/C(=O)NCCCc2ccccc2)cc1	-1%
Cc1nc(NCc2cccnc2)c2c3c(sc2n1)CC(C)CC3 (configuration not stated)	37%
COc1cc(/C=C2\COC/C(=C\c3cc(OC)c(OC)c(OC)c3)C2=O)cc(OC)c1OC	57%
O=C(c1cc(S(=O)(=O)N2CCOCC2)ccc1Cl)N1CCN(c2ccccn2)CC1	87%
Cc1cc(NC(=O)c2ccccc2)ncc1NC(=O)c1ccco1	?	PKM2 inh CRC=16µM*;FLuc counter=?;PKM2 LDH couple=-13%
CCOC(=O)c1ccc(NC(=O)CN2C(=O)NC3(CCC(C)CC3)C2=O)cc1 (configuration not stated)	0%
CCOC(=O)CSc1nnc(Cc2ccccc2)n1-c1ccc(C)cc1	0%
COc1ccc(NC(=O)/C(Cl)=C(/Cl)S(=O)Cc2ccccc2Cl)cn1 (configuration not stated)	41%
N#CC1=C(SCC(=O)c2ccccc2)NC2=C(C(=O)CCC2)C1c1ccco1 (configuration not stated)	33%
COc1cc2c(-c3ccc(O)cc3)nc3c(c(C)nn3-c3ccccc3)c2cc1OC	49%
SMILES	PKM2 inh	others
Cc1cc(NC(=O)CSc2nc3c(c(=O)n2Cc2ccccc2)SC(C)C3)no1 (configuration not stated)	36%
COc1ccc2[nH]c(=O)c(-c3noc(-c4ccccc4)n3)cc2c1	109%
N=C1/C(=C\c2coc3ccc(O)cc3c2=O)C(=O)N=C2SC=CN12	69%
COc1ccc(S(=O)(=O)c2ccc(OC)cc2)cc1	45%
Cc1ccc(N2C(=O)CC(Sc3ccccc3C(=O)O)C2=O)c([N+](=O)[O-])c1 (configuration not stated)	58%
CN(C)S(=O)(=O)c1ccc(NC(=O)CN2CCCCCC2)cc1	45%
Cc1cc(NC(=O)c2ccc(Cl)c([N+](=O)[O-])c2)no1	62%
COc1ccc(-c2nc(-c3ccccn3)no2)cc1	3.5µM*	PKM2 inh CRC=5.8µM*;FLuc counter=3.3µM*;PKM2 LDH couple=-12%
CCOc1ccc(NC(=O)CSc2ncn[nH]2)c([N+](=O)[O-])c1	81%
